The full ranking holds about 33,000 sequences; the median of “e-score” is about -0.053, and the highest 2% start at about 0.38. What follows is part of a selection rich in the highest values, with near analogues and random picks from the rest.

This assay has as its target T1, SIX1 homeodomain (reference allele) (human, UniProt Q15475 108-198).
T1 sequence: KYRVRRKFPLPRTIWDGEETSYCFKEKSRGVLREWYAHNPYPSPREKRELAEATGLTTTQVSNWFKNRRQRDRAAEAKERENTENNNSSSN
In words: universal protein binding microarray; Universal all-10-mer PBM (8x60K, AMADID 030236), 300 nM GST-tagged protein, Alexa Fluor 488 anti-GST; buffer, salt, pH and temperature not stated (as in Berger); high values mean tight binding. Particulars: protein: ivt; tags: N-terminal GST; dsDNA, one strand shown. In a few lines:
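Homeodomains carrying a GST tag were produced by in vitro transcription/translation, then quantified by anti-GST western blot against a recombinant GST standard curve. Duplicate applications at 300 nM final concentration were made to universal 'all 10-mer' protein binding microarrays in 8×60K format. The Universal PBM Analysis Suite was used to express binding as 8-mer E-scores.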
CACCCCTC: the binding signal came to 0.251 ± 0.0895 E-score. On to ATGATCAC, for which the binding signal came out at 0.309 ± 0.0105 E-score. As to AGACACCA, the binding signal is 0.329 ± 0.0244 E-score. As to ATCTAGGG, the binding signal came to 0.187 ± 0.0244 E-score. With ATATGGGA, the binding signal was 0.319 ± 0.00531 E-score. With ATCCGAAA, the binding signal stood at 0.246 ± 0.022 E-score. Turning to AACCCGAT, the binding signal came to 0.25 ± 0.0182 E-score. With ACATATCA the figure was 0.446 ± 0.0429 E-score; with CTAGTATC, 0.388 ± 0.0365 E-score.

For the sequence CTATCAGC, the binding signal stood at 0.202 ± 0.00952 E-score. The value for CCGATACG was 0.425 ± 0.0199 E-score; that for CCGCCATA was 0.209 ± 0.0131 E-score; that for CCATATTA was 0.265 ± 0.0697 E-score.

On to ATATGAGC, for which the binding signal worked out at 0.208 ± 0.0956 E-score. Regarding CTAAGATC, the binding signal was found to be 0.207 ± 0.011 E-score.

As for CATATCCC, the binding signal was 0.352 ± 0.0303 E-score. In the case of CATATCTC, the binding signal came to 0.342 ± 0.0177 E-score.

With CCGACCCA, the binding signal amounted to 0.155 ± 0.0833 E-score. For the sequence GCAGATCC, the binding signal was found to be 0.272 ± 0.0482 E-score. With CGAATATC the figure was 0.308 ± 0.00674 E-score; with ATAATATC, 0.358 ± 0.0729 E-score. For the sequence ATATACTA, the binding signal stood at 0.256 ± 0.0638 E-score. Consider CATACACC, for which the binding signal came out at 0.256 ± 0.0714 E-score.

Take CTACTATC: the binding signal came out at 0.273 ± 0.0271 E-score. With CTATACTC, the binding signal stood at 0.243 ± 0.0735 E-score. In the case of GGATCGAC, the binding signal is 0.297 ± 0.113 E-score. In the case of ATACGGTG, the binding signal worked out at 0.328 ± 0.012 E-score.

AATCCCGA: the binding signal came to 0.223 ± 0.0516 E-score. As to CCGATCCC, the binding signal was 0.412 ± 0.0499 E-score.

With AATACCAT, the binding signal stood at 0.296 ± 0.0291 E-score. As to GATGGATA, the binding signal was determined as 0.3768 ± 0.0011 E-score. On to TCCGCCGA, for which the binding signal was determined as 0.252 ± 0.00841 E-score. For the sequence GCGTCTCA, the binding signal turned out to be 0.209 ± 0.0176 E-score. With GAACACCC, the binding signal came out at 0.205 ± 0.0407 E-score. Take ACGATAGC: the binding signal was 0.217 ± 0.0418 E-score. The value for ACACCTGG was 0.172 ± 0.0558 E-score; that for GAGATCCC was 0.378 ± 0.0279 E-score; that for CGCCTATC was 0.218 ± 0.0337 E-score. Regarding CGATGATA, the binding signal is 0.445 ± 0.0281 E-score. Take TATCTCGA: the binding signal worked out at 0.248 ± 0.0332 E-score.

Turning to GTGGTGTA, the binding signal was found to be 0.286 ± 0.0221 E-score. In the case of AGGATAGC, the binding signal was determined as 0.229 ± 0.0872 E-score. On to GACACGGA, for which the binding signal came out at 0.196 ± 0.00735 E-score. With CTCCGGTA the figure was 0.244 ± 0.0299 E-score; with CCCGTCTC, 0.205 ± 0.0534 E-score. GGATCGCC: the binding signal turned out to be 0.342 ± 0.0494 E-score.

For the sequence ATCACATG, the binding signal was found to be 0.269 ± 0.0277 E-score.

In the case of CTGGATCA, the binding signal stood at 0.326 ± 0.0378 E-score. As for CGGTATTC, the binding signal was determined as 0.319 ± 0.00856 E-score. In the case of CGTGATAG, the binding signal came to 0.244 ± 0.00391 E-score. With TGTATTAA, the binding signal was 0.275 ± 0.027 E-score.

Consider CAATCCCG, for which the binding signal is 0.155 ± 0.0636 E-score. Consider GTGTATTA, for which the binding signal was found to be 0.271 ± 0.032 E-score. With CCTAGATC, the binding signal is 0.228 ± 0.0313 E-score. CCGGGATA: the binding signal turned out to be 0.305 ± 0.0131 E-score.

As for ATCCAACC, the binding signal turned out to be 0.173 ± 0.00282 E-score. With AATGATAT the figure was 0.44 ± 0.0479 E-score; with CTTGATCA, 0.218 ± 0.037 E-score; with ATACATTG, 0.218 ± 0.012 E-score. Consider ACAGGGTA, for which the binding signal is 0.267 ± 0.0137 E-score.

With GGATACGA, the binding signal was found to be 0.36 ± 0.00395 E-score. Consider CGGGTATC, for which the binding signal was determined as 0.487 ± 0.00716 E-score. The value for ATCAACAA was 0.222 ± 0.0259 E-score.

AGGTGTCG: the binding signal came to 0.399 ± 0.0161 E-score. For the sequence AGATCCCC, the binding signal came to 0.384 ± 0.0161 E-score. GGAGATTA: the binding signal is 0.197 ± 0.0921 E-score.

Take GTGATCCA: the binding signal came to 0.377 ± 0.0369 E-score. For ATACATCC, the binding signal stood at 0.365 ± 0.0231 E-score.

As for AATAATAC, the binding signal is 0.345 ± 0.0992 E-score. For the sequence ATCCGGTA, the binding signal was found to be 0.318 ± 0.0245 E-score. As to AAGACGAT, the binding signal was determined as 0.17 ± 0.0796 E-score. For the sequence CCCCTTCC, the binding signal came to 0.164 ± 0.0967 E-score. With AGATGATC the figure was 0.38 ± 0.0348 E-score. ATCGATGG: the binding signal turned out to be 0.185 ± 0.0344 E-score. CGGTGTAG: the binding signal was determined as 0.297 ± 0.025 E-score. In the case of CACGATAC, the binding signal amounted to 0.438 ± 0.0144 E-score.

With AAACGATC, the binding signal worked out at 0.216 ± 0.065 E-score. As to CAGGATCG, the binding signal worked out at 0.297 ± 0.0493 E-score.

On to GCGGTGTA, for which the binding signal stood at 0.336 ± 0.0311 E-score. On to GGGATACC, for which the binding signal was found to be 0.455 ± 0.0274 E-score. For the sequence AGCTCGAT, the binding signal amounted to 0.227 ± 0.00607 E-score.

Turning to ACCGTATC, the binding signal worked out at 0.449 ± 0.00906 E-score. Take ATGAGAAG: the binding signal is 0.176 ± 0.0788 E-score. GATCCGAC: the binding signal is 0.389 ± 0.0403 E-score. With ATCGTATA, the binding signal stood at 0.324 ± 0.00599 E-score. With CGCTATCC, the binding signal amounted to 0.339 ± 0.0225 E-score. With ACATATCT, the binding signal turned out to be 0.233 ± 0.09 E-score. Take AGTGAGAT: the binding signal stood at 0.306 ± 0.0146 E-score.
